Screens: PubChem BioAssay, Broad Institute
This is one part of a sample in which hits are shown more often than they occur.
miR-122 inh: miR-122 suppressors via Renilla sensor increase, primary screen, cell-based, Huh7 psiCHECK-miR122, Renilla luciferase, single point; 48 h; 340,000 tested, 0.14% active; activation, % at 12.5 µM;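 active = mean activation of 30% or more, with every replicate also reaching 30%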;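 also: higher luciferase signal means stronger suppression of miR-122 activity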
Large screens that a line does not name were inactive.

CN1C(=O)c2cc(NC(=O)c3cccc(F)c3)ccc2OC[C@H]2O[C@H](CC(=O)N3CCc4ccccc4C3)CC[C@H]21	miR-122 inh 36.7
CN1C(=O)c2cc(NC(=O)c3cccs3)ccc2OC[C@H]2O[C@H](CC(=O)NCC(F)(F)F)CC[C@H]21	miR-122 inh 50
COc1ccc(-c2cnc3c(c2)C(=O)N([C@H](C)CO)C[C@H](C)[C@@H](CN(C)Cc2ccccn2)O3)cc1	none
COCC(=O)N(C)C[C@@H]1Oc2ncc(/C=C/c3ccccc3)cc2C(=O)N([C@H](C)CO)C[C@H]1C	none
C[C@@H]1CN([C@H](C)CO)C(=O)c2cc(C#Cc3ccc(F)cc3)cnc2O[C@@H]1CN(C)CC1CCOCC1	none
C[C@@H]1CN([C@H](C)CO)C(=O)Cc2cc(NS(=O)(=O)c3ccc(Cl)cc3)ccc2O[C@@H]1CN(C)C(=O)Nc1ccc(C(F)(F)F)cc1	none
CCCNC(=O)N(C)C[C@H]1Oc2ncc(C#C[C@H](C)O)cc2C(=O)N([C@H](C)CO)C[C@H]1C	none
CO[C@H]1CN(C)C(=O)c2cc(NC(=O)c3ccc(F)cc3)ccc2OC[C@@H](C)N(C)C[C@@H]1C	none
